A selection: hits, their analogues and other compounds. The true share with any hit is near 5.1%.
ROMK mod – ROMK potassium channel modulators, primary screen, cell-based, thallium flux, MLSMR library; ATP-sensitive inward rectifier potassium channel 1 (Homo sapiens), P48048; B-score at 10 µM; hit rate 2% among 130,000; Tet-inducible ROMK, thallium flux fluorescence; actives lie on both sides;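 active = signal ratio slope over the read window, or its plate-corrected B-score, at least 3 SD from the plate mean, either direction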;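 note: B-score of the F/F0 ratio slope over 7 to 12 s after thallium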
S1P4 ag – S1P4 receptor agonists, primary screen, cell-based. S1P4-expressing cell line, agonist reporter assay. activation, % at 4.98 µM. hit rate 0.35% among 220,000; in the data active = activation above about 11%
Target sequence (O95977 whole entry, looked up): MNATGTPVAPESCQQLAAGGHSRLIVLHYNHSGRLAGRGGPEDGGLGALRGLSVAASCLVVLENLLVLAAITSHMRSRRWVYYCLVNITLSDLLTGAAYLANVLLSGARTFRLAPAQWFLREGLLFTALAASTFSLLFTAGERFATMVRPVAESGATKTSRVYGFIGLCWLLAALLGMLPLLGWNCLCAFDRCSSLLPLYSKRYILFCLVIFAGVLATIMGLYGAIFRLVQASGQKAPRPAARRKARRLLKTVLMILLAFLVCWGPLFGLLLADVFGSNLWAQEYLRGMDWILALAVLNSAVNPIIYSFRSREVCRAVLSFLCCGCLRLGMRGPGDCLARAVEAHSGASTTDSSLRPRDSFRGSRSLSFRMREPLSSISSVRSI
S1P4 antag – S1P4 receptor antagonists, primary screen, cell-based; inhibition, % at 4.98 µM; S1P4-expressing cells, antagonist mode, reporter read-out; hit rate 0.26% among 220,000; in the data active = inhibition above about 29%
RAM network inh – inhibitors of the yeast RAM network, primary screen, dse1pr::URA3 reporter, 5-FOA selection; AID 868, 2007; S. cerevisiae dse1pr::URA3 reporter, 5-FOA growth OD615, 2 d; analog-sensitive cbk1-as2 kinase mutant strain; inhibition, % at 50 µM; hit rate 1.8% among 190,000;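 active = inhibition above a set limit, 3 SD over mean compound inhibition, cut at about 8.4% in these data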;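 note: inhibition rescues growth on 5-FOA so higher OD means more RAM inhibition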
S1P3 antagonist – S1P3 receptor antagonists, primary screen, cell-based; inhibition, % at 4.98 µM; CHO S1P3 NFAT-BLA reporter, FRET fluorescence, antagonist mode; Sphingosine 1-phosphate receptor 3 (Homo sapiens), Q99500; hit rate 0.27% among 170,000;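 active = inhibition above the plate cutoff, the mean inhibition of test wells on that plate plus 3 SD, cut at about 28% in these data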;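 note: cells challenged with S1P at its EC80 of 0.8 µM; blue over green emission ratio from cleaved BLA substrate after 4 h stimulation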
Cl transport mod – KCC2 cotransporter modulators, thallium flux, primary screen, cell-based, HEK293 KCC2, FluoZin-2 fluorescence, MLSMR. Solute carrier family 12 member 5 (Homo sapiens), Q9H2X9. KCC2 cells, thallium flux FluoZin-2 fluorescence. B-score of Tl+ flux slope (higher = more flux/activation; lower = inhibition) at 10 µM. hit rate 2.2% among 190,000. AID 1456, 2008;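 active = thallium flux slope and its plate-corrected score both differing from the plate sample mean at a set confidence after two filtering rounds, in either direction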;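 note: slope of fluorescence scaled to starting intensity during 10 to 20 s after thallium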
RAM efflux-def – 5-FOA growth of efflux-deficient control yeast, dose response, counter-screen for RAM network inhibitor project, S. cerevisiae, OD615 | shares compounds with RAM network inh | S. cerevisiae efflux-deficient reporter strain, 5-FOA growth OD615, 2 days | max inhibition, % | 1,200 tested, under 10 active | AID 1305, 2008; call rule not given here
Numbers stand for hits; 0 = inactive; - = not tested or not shown.

SMILES	ROMK mod	S1P4 ag	S1P4 antag	RAM network inh	S1P3 antagonist	Cl transport mod	RAM efflux-def
COc1ccc(CNc2nc(SCc3cc(=O)n4cc(Cl)ccc4n3)nc3ccccc23)cc1	-	0	0	0	0	0	-
CC(CCc1ccccc1)NC(=O)CNC(=S)N(Cc1cccs1)C1CCCC1 (stereo unspecified)	0	0	0	12	0	0	0
O=C(CNS(=O)(=O)c1ccc2ccccc2c1)OCc1csc(-c2ccccc2)n1	0	0	0	14	0	0	0
COc1ccc(-c2ccc(-c3noc(-c4cccc(OC)c4)n3)c(OC)n2)cc1	0	0	0	14.7	0	-	0
CC(=O)c1ccc(OCc2ccc(Oc3c(Cl)cccc3[N+](=O)[O-])cc2)cc1	-	0	0	13	0	0	0
CCOC(=O)c1cc(-c2ccccc2)sc1NC(=O)C(C)OC(=O)c1cccnc1OCC (stereo unspecified)	-	0	0	12	0	0	0
Cc1cc(-c2ccccc2C(=O)O)on1	-	0	0	0	0	0	-
O=C(C[n+]1ccc(-c2nnc3n2CCC3)cc1)c1ccc(Cl)cc1	0	0	0	0	0	0	-
CC(C)c1nc2sc(C(=O)O)c(N)c2c2c1CCCC2	-	0	0	-	0	0	-
Cc1ccc(SCC(=O)Nc2ccc(F)cc2[N+](=O)[O-])cc1C	0	0	0	14.6	0	0	0
N#C/C(=C\c1ccco1)C(=O)NCc1ccccc1	0	0	0	0	0	0	-
COc1ccc2nc(-c3ccc(Cl)cc3)cc(C(=O)O)c2c1	0	0	0	-	0	0	-
Cc1cccc(C)c1OC1(c2ccccc2)OC(=O)c2ccccc21 (stereo unspecified)	-	0	0	12	-	0	0
Cc1nn(C)c(C(=O)NNC(=S)Nc2ccc(Cl)cc2)c1[N+](=O)[O-]	0	0	0	0	-	0	-
Cc1cccc(C)c1-n1c(C)nn(CC#N)c1=O	0	0	0	0	0	0	-
Cc1ccc(N=C(NOCc2ccc(Cl)cc2Cl)c2nonc2N)c(C)c1	0	0	0	12.6	-	0	0
COc1ccc(/C=C/C(=O)c2ccc(Cl)cc2)c(OC)c1	-	0	0	12	-	-	0
CCCNC(=O)c1ccccc1NC(=O)c1ccc(CSc2ccccc2)cc1	-	0	0	13	-	0	0
COc1ccc(-c2nc3ccccc3c(=O)n2CCOc2cccc(C)c2C)cc1	-	0	0	16	0	0	0
O=C(OCC#CCSc1nnc(-c2ccc(Br)cc2)o1)c1cccs1	0	0	0	16	0	0	0
O=C(Nc1cc(Cl)ccn1)C1(c2ccccc2)CC1(Cl)Cl (stereo unspecified)	0	0	0	-	0	0	-
Cc1ccc(S(=O)(=O)n2nc(-c3ccc(Cl)cc3)nc2NCc2ccco2)cc1	0	0	0	15.2	0	0	0
CCCNC(=S)N(Cc1ccccc1)Cc1nc2ccccc2c(=O)[nH]1	0	0	0	0	0	0	-
C=CCSC1=NNC(c2ccc(C(C)(C)C)cc2)=NN1	0	0	0	-	0	0	-
O=C(CSc1nnc(-c2ccncc2)n1-c1ccccc1Cl)Nc1ccc(C(=O)O)cc1	0	0	0	12	0	0	0
SMILES	ROMK mod	S1P4 ag	S1P4 antag	RAM network inh	S1P3 antagonist	Cl transport mod	RAM efflux-def
O=C1CCC(/C=C/c2ccccc2)=NN1Cc1ccc(Cl)c(Cl)c1	0	0	0	13.3	-	-	0
O=C(CSc1ccc2ccccc2n1)c1ccccc1	0	0	0	-	0	0	-
CN(CCN1CCOCC1)Cc1nc(-c2ccc(Cl)cc2)no1	-	0	0	-	0	0	-
O=C(C(Sc1ccccc1)c1ccccc1)N1CCN(c2ccccc2)CC1 (stereo unspecified)	0	0	0	21	0	0	0
COc1cc(CNn2c(C)n[nH]c2=S)cc(Cl)c1OCc1ccccc1	0	0	0	13	-	0	0
CCOc1ccc(N(C)S(=O)(=O)c2ccc3[nH]cc(C(=O)NCCOC)c(=O)c3c2)cc1	0	0	0	14	0	0	0
Cc1cccc(C(=O)NCc2nnc3c4ccccc4c(-c4ccccc4)nn23)c1	-	0	0	11.6	0	0	0
C=CCn1c(SCC(=O)/C(C#N)=C(\C)N)nc2sc(CC)cc2c1=O	-	0	0	13	0	0	0
COc1ccc(CC(=O)NNC(=S)Nc2ccccc2)cc1Cl	0	0	0	0	0	0	-
Cc1ccc(CNC(=O)C2CC(=O)N(c3ccc(OCC(=O)N4CCCC4)cc3)C2)cc1 (stereo unspecified)	-	0	0	0	-	0	-
NC1=NC(c2ccc(F)cc2)n2c(nc3ccccc32)N1 (stereo unspecified)	0	0	0	0	0	0	-
CCCOc1ccc(CC(=O)NNC(=S)Nc2ccccc2)cc1Br	-	0	0	15	-	0	0
CN(C)CCn1c(C(=O)Nc2ccccc2)cc2ccccc21	-	0	0	0	0	-	-
COc1ccc(C(=O)/C=C/c2ccc(OC)c(COc3ccccc3F)c2)cc1	0	0	0	18.8	0	0	0
CCCCc1ccc(-c2csc(/C(C#N)=C/c3ccc(C)o3)n2)cc1	0	0	0	13	-	0	0
COc1ccc(/C=C/C(=O)c2ccccc2)cc1COc1ccc(F)cc1	0	0	0	18.8	-	0	0
Cc1ccccc1OCC(=O)OCC(=O)c1ccc(OCc2ccccc2)cc1	-	0	0	11.9	0	0	0
O=c1c(-c2nnc(SCc3ccc(Cl)cc3Cl)o2)cccn1Cc1ccccc1	-	0	0	12	-	0	0
CCCCNC(=O)/C(=C\c1ccc([N+](=O)[O-])o1)NC(=O)c1ccccc1	0	0	0	0	0	0	-
CCCOC(=O)c1ccc(Oc2cn[nH]c2-c2ccc(OCC)cc2O)cc1	0	0	0	0	0	-	-
COc1cccc(CSc2nc3sc(C)c(C)c3c(=O)n2Cc2ccco2)c1	0	0	0	16	-	-	0
O=S(=O)(c1cccc(Cl)c1)N1CCCC1	-	0	0	0	-	0	-
Cc1ccccc1N=C(NOCc1ccc(Cl)cc1Cl)c1nonc1N	0	0	0	0	-	0	-
CCOC(=O)c1cc(C(C)C)sc1NC(=O)COC(=O)CCS(=O)(=O)c1ccccc1	0	0	0	13	0	0	0
COC(=O)C(CC(=O)O)NCc1ccco1 (stereo unspecified)	-	0	0	-	0	0	-

Compound activity: PubChem, several laboratories
